RmlCD inh mix – inhibitors of RmlC and RmlD coupled enzymes | RmlC/RmlD coupled enzyme inhibition, 384-well mixture HTS | inhibition, % at 5.5 µM | actives 0.39% (n = 110,000); in the data active means inhibition above about 30%, passing the limit was not always enough; inconclusive means no clear call, values can overlap the other calls
HIV RNase H inh-1 – blocks HIV-1 RNase H cleavage of RNA/DNA duplex; actives 1.9% (n = 65,000); inhibition, % at 10 µM; AID 565; RT-RNase H RNA/DNA duplex cleavage, fluorescence; P04585; in the data active means inhibition above about 50%
HIV RNase H inh-2 – confirmation of HIV-1 reverse transcriptase RNase H inhibitors; shares compounds with HIV RNase H inh-1; Recombinant RT RNase H, fluorescent RNA/DNA duplex cleavage; inhibition, % at 10 µM; actives 39% (n = 1,000); in the data active means inhibition above about 48%; inconclusive means no clear call, values can overlap the other calls
Numbers without * were called inactive; ? = inconclusive; / = no result given. Only a selection was taken, and hits are over-represented in it overall.

SMILES	RmlCD inh mix	HIV RNase H inh-1	HIV RNase H inh-2
CCOc1ccc2nc(SCc3ccc(C(=O)OC)o3)[nH]c2c1	-2	-3	/
N#CCCN(Cc1cccnc1)C(=O)c1ccc(S(=O)(=O)N2CCOCC2)cc1	-12	-1	/
CC(=O)c1sc(N)c(C(=O)OC(C)C)c1C	12	/	/
Cc1ccccc1Nc1nc(N)nc(CSc2nc3ccccc3c(=O)n2C)n1	1	/	/
Cc1ccc(-n2sc3ccccc3c2=O)cc1S(=O)(=O)N1CCCCC1	31	96*	48*
COc1ccc(-c2ccncc2)cc1OC	-10	/	/
CCCCCCn1c(SCC(=O)Nc2cc(C)on2)nc2ccccc2c1=O	5	47	/
COc1cc(C)nc(SCC(N)=O)n1	8	62*	42
Cc1cccc(NC(=O)c2cc(NC(=O)c3ccco3)ccc2Cl)n1	-9	1	/
Cc1ccc2c(c1)CC1(CN2C)C(=O)OC2(CCCCC2)OC1=O	-8	-1	/
CC(=O)NC(c1ccco1)c1ccc2cccnc2c1O (configuration not stated)	/	-6	/
COc1ccc(N2CCN(Cc3cc(=O)oc4ccc(C)cc34)CC2)cc1	-9	/	/
Cc1ccc2cc3cc(C(=O)NCCC(C)C)oc3nc2c1	/	-2	/
Cc1ccc(-c2nc3cccnc3o2)cc1NC(=O)COc1ccc(C(C)(C)C)cc1	3	/	/
COC(=O)CN1C(=O)C(O)(CC(=O)c2ccccc2)c2ccccc21 (configuration not stated)	/	19	/
COc1c(F)cc2[nH]c3c(c2c1F)CCNC3=O	-6	/	/
COc1ccccc1N(O)C1CC(=O)N(c2ccc(Br)cc2)C1=O (configuration not stated)	-13	68*	25
CCCCC(CC)Cn1c2nc3ccccc3nc2c2c(=N)oc(C)nc21 (configuration not stated)	/	68*	65*
CC(=O)N1CCC(Nc2ccc(C)cc2)CC1	5	-4	/
CCOC(=O)C1C(=O)NC(SCC(N)=O)=C(C#N)C1c1ccccc1OCC (configuration not stated)	-10	66*	-1
CS(=O)CSc1nc2c(cc1C#N)CCCC2 (configuration not stated)	-9	-6	/
O=C(CSc1ccc2nnc(-c3cccc(F)c3)n2n1)NCC1CCCO1 (configuration not stated)	6	73*	33
COc1ccc(/C(O)=C2/C(=O)C(=O)N(CCCN(C)C)C2c2ccc(C)o2)cc1Cl (configuration not stated)	3	3	/
C[C@H](O)CC1=C[C@H](O)[C@@H](C)OC1=O	-5	/	/
COc1ccc(/C=N/c2oc(-c3ccccc3)cc2C#N)cc1	1	/	/
SMILES	RmlCD inh mix	HIV RNase H inh-1	HIV RNase H inh-2
CC(=O)c1cccc(NC(=O)CSc2nnc(-c3ccc(S(=O)(=O)N4CCCC4)cc3)o2)c1	7	21	/
Cc1csc2c(C#N)c(=O)c3c(n12)CCC3	-2	-27	/
CCOC(=O)N1CCC(N2C(=O)c3ccccc3C2Nc2ccc3c(c2)OCCO3)CC1 (configuration not stated)	-11	6	/
Cc1ccc(C2/C(=C(\O)c3ccc4c(c3)OCCO4)C(=O)C(=O)N2CCCN(C)C)o1 (configuration not stated)	9	1	/
CCC(C)(C)n1c(=O)[nH]c2c(c1=O)CCC2	-12	2	/
COc1ccc(OC)c(C2C(C(=O)O)c3ccccc3C(=O)N2C)c1 (configuration not stated)	5	65*	40
CCN(CC)c1ccc(C(=S)N2CCN(c3ccccc3)CC2)cc1	4	73*	26
COc1ccc(C(C(=O)NC(C)(C)C)N(CC2CCCO2)C(=O)CCC(=O)Nc2cc(C)on2)cc1 (configuration not stated)	-12	/	/
COc1ccc(C2SCC(=O)Nc3c2c(C)nn3-c2ccccc2)cc1 (configuration not stated)	13	/	/
O=C(Nc1nnc(-c2ccc3c(c2)OCCO3)o1)c1ccc(Cc2ccccc2)cc1	33	59*	10
CCCCNC(=O)C1CCCN1C(=O)Nc1cccc(OC)c1 (configuration not stated)	-8	-3	/
COc1ccc(CCN2C(=S)NC3CC2(C)Oc2ccc([N+](=O)[O-])cc23)cc1OC (configuration not stated)	-10	/	/
COCc1nc2ccccc2n1CCOc1ccccc1OC	-23	80*	45
NC(=O)c1c(NC(=O)CN2C(=O)CCC2=O)sc2c1CCCCC2	12	85*	-3
COc1ccccc1-c1cc(C(=O)N2CCN(c3ccc(F)cc3)CC2)no1	4	72*	25
Cc1[nH]n(-c2ccccc2)c(=O)c1/C=N/c1ccccn1	3	-5	/
CC(C)Cc1cc(C(=O)Nc2sc3c(c2C#N)CCCC3)no1	10	65*	68*
CCN(CC)CCCN1C(=O)C(=O)/C(=C(/O)c2ccc(OC)c(Cl)c2)C1c1ccco1 (configuration not stated)	/	-15	/
O=C(Nc1ccn(-c2ccccc2)n1)c1ccc(S(=O)(=O)N2CCCCCC2)cc1	3	12	/
CCOC(=O)c1ccc(NC(=O)C(=O)NCC2CCCO2)cc1 (configuration not stated)	9	/	/
CC(C)CCNC(=O)C(c1cccnc1)N(Cc1ccccc1)C(=O)Cn1nnc2ccccc21 (configuration not stated)	8	/	/
CC1(C)Cc2c(cnn2-c2ccccc2)C(=O)/C1=N\NC(=O)c1ccccc1O	10	/	/
CCN(CC)C(=O)Cn1c(=O)n(-c2ccccc2)c(=O)c2c3c(sc21)CCC3	-8	/	/
N#Cc1nc(-c2cccs2)oc1NCc1ccccc1	47	-29	/
CC(C)c1nnc(NC(=O)c2c(O)c3cccc4c3n(c2=O)CC4)s1	/	-21	/
SMILES	RmlCD inh mix	HIV RNase H inh-1	HIV RNase H inh-2
Cc1cc(C)nc(/N=c2/ssnc2Cl)c1	-14	84*	15
COc1ccccc1-c1coc2c(CN3CCN(C)CC3)c(O)ccc2c1=O	16	-6	/
Cc1ccccc1NC(=O)NCCN1C(=O)C2C3C=CC(C3)C2C1=O (configuration not stated)	-10	-3	/
C1=C(c2ccc(-c3ccccc3)cc2)Nc2ncnn2C1c1ccco1 (configuration not stated)	12	90*	52*
Nc1sc2c(c1C(=O)NC1CCS(=O)(=O)C1)CCC2 (configuration not stated)	-38	66*	74*
COc1cccc(-c2cc(=O)c3cc(NC(=O)c4ccc(N(C)C)cc4)ccc3[nH]2)c1	-14	/	/
Cc1cc2oc(=O)cc(CN3CCC(C)CC3)c2cc1Cl	-21	2	/
CN1CCN(Cc2oc(CO)cc(=O)c2O)CC1	-14	/	/
Cc1cccn2c(=O)c3cc(C(=O)NC4CCCCC4)c(=N)n(CCN4CCOCC4)c3nc12	/	20	/
O=C(NCc1cccnc1)c1cn(CCc2ccccc2)nn1	4	-3	/
COC(=O)CCCC(=O)Nc1c(F)c(F)c(F)c(F)c1F	27	-11	/
COc1ccc2[nH]cc(CCN=C3SCC(=O)N3C)c2c1	-9	79*	24
COC(=O)C(Cc1cncn1COCc1ccccc1)NC(=O)OC(C)(C)C (configuration not stated)	-15	-17	/
CCOC(=O)c1oc2c(CN3CCN(C)CC3)c(O)ccc2c(=O)c1-c1ccccc1OC	9	-6	/
CCn1c(=S)sc2nc(C)sc21	4	84*	46
CCOC(=O)N(c1ccccc1)P1(=S)OCCO1	10	88*	57*

Bioassay records deposited in PubChem by several laboratories.
